# Measurements from PubChem BioAssay (NCI).
# The panel holds about 79,000 compounds, 15% with a hit somewhere; the sample as a whole holds those more often. A number with no mark means an inactive call. Calls of active or inactive are those of the source. No stated cut-off is given here; in the data, active means growth inhibition above about 70%; inactive means the rest. Where a SMILES comes first, the peptide text is derived from it. Bridges are numbered along the chain shown (N, C = ends). [ ]: non-standard residue; d: D form. NMeV = CN[CH](C(=O)O)C(C)C; Sar = CNCC(=O)O
# Legend:
# [1] = NCI Yeast Anticancer Drug Screen. Data for the rad50 strain (AID 155);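 further: 0% = growth of vehicle-only cultures of the same strain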; settings: S. cerevisiae rad50 strain growth inhibition, active compounds read high
# Summary of the method: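 Genetically altered yeast (DNA repair pathway); compound treatment; growth inhibition vs vehicle ctrl.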
# [2] = NCI Yeast Anticancer Drug Screen. Data for the mec2-1 strain (AID 157); settings: S. cerevisiae mec2-1 strain, active compounds read high
# Summary of the method: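 Vehicle-treated cultures served as reference for growth inhibition of compound-exposed mec2-1 yeast.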
# [3] = NCI Yeast Anticancer Drug Screen. Data for the sgs1 mgt1 strain (AID 161);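 further: 0% = growth of cultures given vehicle only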; settings: S. cerevisiae sgs1 mgt1 strain, active compounds read high
# Summary of the method: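 Read-out: growth inhibition vs vehicle controls. Cells: mutant yeast strain deficient in DNA damage repair.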
# [4] = NCI Yeast Anticancer Drug Screen. Data for the cln2 rad14 strain (AID 165);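 further: 0% = growth equal to vehicle treated cultures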; settings: S. cerevisiae cln2 rad14 strain, active compounds read high
# Summary of the method: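 Each compound was tested on cln2 rad14 yeast. Inhibition of growth was calculated against vehicle-exposed controls.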
# [5] = NCI Yeast Anticancer Drug Screen. Data for the bub3 strain (AID 167); settings: S. cerevisiae bub3 mutant strain, active compounds read high
# Summary of the method: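 Yeast carrying a defined mutation is treated with each compound, and growth is compared with that of vehicle-exposed cells to give inhibition.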
# [6] = NCI Yeast Anticancer Drug Screen. Data for the mlh1 rad18 strain (AID 175); settings: S. cerevisiae mlh1 rad18 strain growth inhibition, active compounds read high
# Summary of the method: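 Vehicle-treated cultures served as the reference for growth inhibition in a yeast strain carrying DNA damage repair alterations exposed to each compound.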
# [7] = at 5.0 µM (retest, dose inferred, filed as 0.5)
# [8] = at 50.0 µM (retest, dose inferred, filed as 5.0)
SMILES,"growth inhibition [1, 7]","growth inhibition [1, 8]",growth inhibition ([1]; at 50.0 µM),"growth inhibition [2, 7]","growth inhibition [2, 8]",growth inhibition ([2]; at 50.0 µM),"growth inhibition [3, 7]","growth inhibition [3, 8]",growth inhibition ([3]; at 50.0 µM),"growth inhibition [4, 7]","growth inhibition [4, 8]",growth inhibition ([4]; at 50.0 µM),"growth inhibition [5, 7]","growth inhibition [5, 8]",growth inhibition ([5]; at 50.0 µM),"growth inhibition [6, 7]","growth inhibition [6, 8]",growth inhibition ([6]; at 50.0 µM)
COc1ccc(CCNC(=S)/N=C\C(C(=O)c2ccccc2)=C(\O)c2ccccc2)cc1OC,1%,95% (active),99% (active),0%,93% (active),98.8% (active),-2%,75% (active),99% (active),-25%,98% (active),97.8% (active),0%,99% (active),98.8% (active),3%,97% (active),98.6% (active)
CCC(c1ccc(O)cc1)C(CC)c1ccc(OCC(N)=O)cc1 (configuration not stated),10%,-5%,90.1% (active),0%,-10%,80.5% (active),-16%,7%,89.8% (active),-18%,-22%,78.8% (active),-15%,27%,93% (active),20%,44%,91.3% (active)
O=C(OC1C=C=CS(=O)(=O)CC#C/C=C\1)c1cnc2ccccc2n1 (configuration not stated),15%,96% (active),76.9% (active),-17%,95% (active),75.8% (active),-28%,91% (active),74.3% (active),15%,90% (active),78.5% (active),-36%,94% (active),79.5% (active),19%,97% (active),69.3%
O=C(CC(=O)C(F)(F)F)c1ccc(-c2ccccc2)cc1,27%,99% (active),97% (active),45%,99% (active),98.2% (active),39%,99% (active),98% (active),14%,98% (active),97.8% (active),36%,99% (active),97.2% (active),45%,99% (active),98.7% (active)
CN1CCC(OC(=O)c2ccc3ncccc3c2)CC1,-6%,6%,34.6%,-2%,4%,26.6%,-2%,13%,17.6%,-5%,2%,85.6% (active),-4%,2%,33.9%,-7%,7%,32%
C[C@]12CC[C@H](O)CC1=CC[C@@H]1C2CC[C@]2(C)C(=O)N(N)C(=O)CC12 (some centres not stated),7%,92% (active),83.7% (active),-24%,91% (active),88.3% (active),16%,93% (active),87.8% (active),2%,92% (active),88.4% (active),16%,93% (active),86.7% (active),-11%,91% (active),84.4% (active)
COC(=O)c1ccc2ccccc2c1,5%,15%,47%,-1%,4%,28.1%,1%,4%,22.4%,2%,-4%,24.6%,5%,29%,80.2% (active),5%,11%,34.3%
COC1=CC(=O)C(C#CCOCc2ccccc2)=CC1=O,12%,99% (active),99.1% (active),0%,99% (active),99.2% (active),-6%,79% (active),99% (active),-8%,98% (active),94.7% (active),-16%,99% (active),93% (active),8%,99% (active),98.8% (active)
Clc1ccc(CN2CCN(Cc3ccc(Cl)cc3)C2c2ccc(Cl)cc2)cc1,17%,66%,21.9%,4%,58%,34.5%,40%,92% (active),53.5%,26%,55%,69.4%,33%,83% (active),28.1%,28%,77% (active),27.2%
O=C1OC(c2ccccc2)(c2ccc(-c3ccc(O)cc3)cc2)c2ccccc21 (configuration not stated),6%,95% (active),95.6% (active),3%,97% (active),97.6% (active),-1%,97% (active),96.8% (active),6%,96% (active),95.3% (active),8%,96% (active),95.8% (active),7%,96% (active),96.7% (active)
Nc1nc(N)c2nc(Sc3ccc(F)cc3)c(N)nc2n1,-2%,37%,42.7%,-1%,-4%,39.2%,-1%,40%,51.6%,2%,24%,10.3%,-1%,26%,40.9%,0%,58%,75.1% (active)
CC(N)C1C(C)CC2C3CC=C4CC(O)CCC4(C)C3CCC21C (configuration not stated),50%,85% (active),4.45%,35%,74% (active),25.1%,83% (active),-19%,74% (active),49%,86% (active),8.3%,52%,85% (active),84.1% (active),57%,86% (active),53.2%
CCCCCCCC[N+](C)(CCCCCCCC)CCCCCCCC,51%,95% (active),90.5% (active),47%,91% (active),92.2% (active),98% (active),97% (active),93% (active),71% (active),98% (active),91.7% (active),96% (active),96% (active),91.7% (active),41%,98% (active),91.2% (active)
Nc1nc(Cc2ccccc2)nc(Cc2ccccc2)c1-c1ccccc1,25%,97% (active),96.4% (active),-2%,98% (active),96.5% (active),6%,98% (active),96.8% (active),4%,95% (active),94.1% (active),15%,98% (active),96% (active),4%,97% (active),95.6% (active)
COc1cccc2c1C(=O)c1c(O)c3c(c(O)c1C2=O)CC(O)(C(=O)CO)CC3OC1CC(N)C(I)C(C)O1 (configuration not stated),98% (active),98% (active),89.5% (active),98% (active),99% (active),88.8% (active),98% (active),98% (active),85.8% (active),95% (active),98% (active),87.4% (active),98% (active),98% (active),83.8% (active),96% (active),97% (active),91% (active)
CN(C)CCC(/C=C/c1ccccc1)=N\Nc1ccc(Cl)cc1,27%,99% (active),99.2% (active),17%,99% (active),99% (active),56%,100% (active),99.1% (active),12%,99% (active),99.2% (active),46%,99% (active),99.3% (active),42%,99% (active),85.3% (active)
CC(C)C1NC(=O)C(N)C(C)OC(=O)C(C(C)C)N(C)C(=O)CN(C)C(=O)C2CCCN2C1=O (configuration not stated) (tested in a mixture with another compound) (H-TVP[Sar][NMeV]; ester 1-C; configuration not given here),21%,94% (active),89.1% (active),10%,97% (active),92.2% (active),18%,91% (active),90.3% (active),39%,95% (active),87.5% (active),16%,96% (active),90.8% (active),11%,95% (active),90.2% (active)
CC(O)C(NC(=O)OCc1ccccc1)C(=O)OC(c1ccccc1)c1ccccc1 (configuration not stated),0%,95% (active),98% (active),17%,99% (active),97.8% (active),-23%,98% (active),97.5% (active),-3%,96% (active),97% (active),2%,97% (active),97.3% (active),10%,97% (active),96.5% (active)
C/C(O)=C(/C=N/C(=S)Nc1ccc(S(N)(=O)=O)cc1)C(=O)Nc1ccccc1C,0%,18%,79.7% (active),-10%,-4%,81.7% (active),-5%,-2%,68.8%,-14%,6%,81.3% (active),-13%,-6%,67.5%,3%,-15%,89.4% (active)
